Only some compounds are listed: those with a hit (about 2.4% of all), similar ones and a draw of the others.
D2 ag-1 – D2 dopamine receptor (human) agonism. activation, % at 2 µM. P14416. actives 0.53% (n = 340,000). HEK293 T-REx D2 cells, calcium flux agonist mode;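 active = activation over 3 SD above normal in the single-dose calcium agonist read, cut at about 30% in these data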; note: 0% is about no effect
Target sequence (P14416 whole entry, looked up): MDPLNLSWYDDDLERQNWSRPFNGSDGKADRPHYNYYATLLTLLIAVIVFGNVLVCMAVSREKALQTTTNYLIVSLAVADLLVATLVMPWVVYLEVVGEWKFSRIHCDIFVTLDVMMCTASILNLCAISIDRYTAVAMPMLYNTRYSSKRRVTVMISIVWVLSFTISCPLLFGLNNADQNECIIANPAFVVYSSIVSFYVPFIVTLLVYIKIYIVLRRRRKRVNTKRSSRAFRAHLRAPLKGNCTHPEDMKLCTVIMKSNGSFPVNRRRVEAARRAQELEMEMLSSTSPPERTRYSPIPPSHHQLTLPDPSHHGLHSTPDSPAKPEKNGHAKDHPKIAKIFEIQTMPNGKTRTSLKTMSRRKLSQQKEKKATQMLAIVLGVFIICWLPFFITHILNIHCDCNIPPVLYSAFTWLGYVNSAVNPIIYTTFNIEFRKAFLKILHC
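Tetracycline-induced HEK293 T-REx cells with force-coupled D2 receptor, plated overnight at 30 C, loaded with no-wash calcium dye. After a 10 s baseline, compound was pin-added and calcium flux read kinetically for 180 s; calcium rises flagged agonists.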
D2 ag-2 – activates the human D2 dopamine receptor; activation, % (test concentration not listed); actives 0.084% (n = 360,000); DiscoveRx PathHunter D2 beta-arrestin, luminescence, 90 min; 100% = 57 uM dopamine signal; in the data active = activation above about 40%; inconclusive = between about 15% and that limit
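DiscoveRx PathHunter D2 beta-arrestin cells (2,100/well) attached overnight, then compound-stimulated 90 min at 37 C in HBSS/10 mM HEPES/0.1% Tween-20 buffer; beta-galactosidase complementation read by luminescence after 1 h at ambient temperature. Dopamine 57 uM final (EC100) as control.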
D2 PAM-1 – human D2 receptor positive allosteric modulation | DiscoveRx D2 beta-arrestin cells, luminescence, 90 min; 100% = 57 uM dopamine signal | actives 0.23% (n = 360,000) | P14416 | AID 624464 | potentiation, % (concentration not given with the values); in the data active = potentiation above about 50%; inconclusive = mostly about 30% to 49%
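PathHunter D2 cells, attached overnight at 37 deg C, received compound in DMSO plus dopamine at EC20 (50 nM final) for 90 min at 37 deg C. Beta-arrestin recruitment was read as luminescence after 1 h with detection reagent at ambient temperature.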
D2 antagonist – antagonizes the human D2 dopamine receptor; P14416; HEK293 TREx D2 cells, calcium flux, dopamine EC80; inhibition, % at 10 µM; actives 2% (n = 340,000); AID 485344; in the data active = inhibition above about 30%; inactive = below that, where a call was filed; note: 0% is about no effect
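In this primary screen, negative modulation is detected by tracking calcium flux after an EC80 dopamine challenge in inducible HEK293 T-REx D2 cells preexposed to test compound for 180 s.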
D2 PAM-2 – D2 dopamine receptor (human) potentiation; P14416; HEK293 T-REx D2, calcium flux, EC20 dopamine potentiation; potentiation, % at 10 µM; actives 0.34% (n = 340,000);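 active = potentiation over 3 SD above the plate norm, cut at about 30% in these data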; note: 0% is about no effect
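Potentiation of an EC20 dopamine calcium response measured kinetically over 180 s, after a preceding 180 s compound-only read flagging agonists. Cells: inducible Hek293 Trex D2 line, 4000/well, cultured overnight at 30 C before dye loading.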
D3 ag – confirmation of human D3 dopamine receptor agonists, beta-arrestin; shares compounds with D2 ag-1; DiscoveRx D3 beta-arrestin cells, luminescence, 90 min; Potency, µM (highest dose often 76.9 µM), for inactives: at the highest dose activation, actives largely listed as activators; actives 4% (n = 2,300); AID 720506;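 note: potency is the fitted concentration of half-maximal effect; 100% = dopamine control response; nearly all actives have a fitted effect of over 70% in size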
D2 ag-3 – activates human D2 dopamine receptor in D3 counterscreen | actives 5.9% (n = 2,300) | Potency, µM (titrated, usually from 76.9 µM), for inactives: at the highest dose activation, actives largely listed as activators | DiscoveRx PathHunter D2 beta-arrestin, luminescence, 90 min; response scale: percent relative to full dopamine signal | shares compounds with D2 ag-1 | AID 720507; note: potency is the fitted concentration of half-maximal effect; % of control where 0% means no effect; nearly all actives have a fitted effect of over 70% in size
Numbers without * were called inactive; ? = inconclusive; / = not tested or not shown. Unless noted, calls come from the whole dose curve; as a rule, active = well fitted activation curve with a large enough effect; inconclusive = small, poorly fitted or top-dose-only effect; inactive = flat fitted curve, though single readings scatter.

SMILES | D2 ag-1 | D2 ag-2 | D2 PAM-1 | D2 antagonist | D2 PAM-2 | D3 ag | D2 ag-3
COc1cc(C(=O)Nc2cc(C)ccc2OCc2cc(=O)n3c(C)csc3n2)cc(OC)c1OC | 1 | / | / | / | 7 | / | /
Cc1nc2nc(CNC(=O)OC(C)(C)C)nn2c(C)c1CCC(=O)NCc1ccccc1Cl | 0 | / | / | / | -5 | / | /
Cc1ccc(C)c(N2CCN(C(=O)C3CCN(c4nc5ccc(C)cc5[nH]4)CC3)CC2)c1 | 0 | / | / | / | -8 | / | /
COc1cc2c(cc1OC)C1CC(=O)C(CC(C)C)CN1CC2 (stereo not given) | 48* | 7 | -30 | 21 | -20 | -10% | 13%
CC(=O)c1ccc(OCC(O)CN2CCN(c3ccc(F)cc3)CC2)cc1 (stereo not given) | 83* | 9 | -16 | 17 | -49 | 20% | 24%
Nc1nc(Nc2ccccc2)sc1C(=O)c1ccccc1 | 12 | 0 | -7 | -8 | 5 | / | /
Cc1cc(C(F)F)n2nc(C(=O)Nc3cc(C)on3)nc2n1 | 0 | 0 | -14 | -18 | 4 | -9% | -4%
CCc1nn(CC(=O)NCCc2ccc(Cl)cc2)c(=O)c2cc3c(OC)cccc3n12 | -1 | / | / | / | 16 | / | /
CC[C@]12CCCN3CCc4c(n(c5ccccc45)[C@](O)(C(=O)OC)C1)[C@@H]32 | 1 | -4 | 13 | -11 | 14 | / | /
CC(COc1ccccc1)N1CCC(CO)(Cc2ccccc2)CC1 (stereo not given) | 68* | ? | -11 | 85* | -12 | 6% | ?
COc1cc(OC)c(NC(=O)CSc2cc(=O)n(C)c3ccc(Cl)cc23)cc1Cl | 0 | / | / | / | 4 | / | /
O=C(CCNS(=O)(=O)c1ccc2[nH]c(=O)oc2c1)Nc1cccc(Br)c1 | 0 | -2 | -3 | 16 | -3 | / | /
CCn1c(S(=O)(=O)O)nc2ccccc21 | 0 | 1 | -5 | -1 | -6 | / | /
COc1ccccc1C1CCN(Cc2cccc(C(=O)N3CCC(O)CC3)c2)CC1 | 75* | 0 | -5 | 75* | -24 | -4% | 6%
CCC(C)Nc1nc(-c2cccc(OC)c2O)nc2ccccc12 (stereo not given) | 5 | 2 | ? | 9 | -7 | 6% | 13%
O=C(NNS(=O)(=O)c1ccccc1[N+](=O)[O-])c1cccc(Cl)c1 | 51* | -1 | 9 | -23 | -19 | -4% | 1%
Cc1cc(C(=O)O[C@H]2[C@H](Cc3ccccc3)NS(=O)(=O)[C@H]3C[C@@H]4C=C[C@]23O4)ccc1[N+](=O)[O-] | 0 | -4 | -8 | 1 | -6 | -8% | -3%
Cn1c(=O)cc(SCC(=O)NCCCN2CCN(c3ccc(F)cc3)CC2)c2ccccc21 | 33* | 2 | -34 | 91* | -26 | -5% | 9%
Cc1ccc(CN2CCc3nc(N4CCN(c5ccccc5F)CC4)ncc3C2)s1 | -2 | / | / | / | 9 | / | /
CN(C)S(=O)(=O)c1cccc(NC(=S)NNC(=O)c2cc3ccccc3cc2O)c1 | 72* | -7 | -6 | 56* | -23 | -8% | -8%
COc1ccc(NC(=O)CCn2c(-c3ccc(F)cc3)cc(C(C)=O)c2C)c(OC)c1 | 0 | / | / | / | 6 | / | /
Cc1ccc(S(=O)(=O)N2CCN(C(=O)COC(=O)/C=C/c3ccccc3)CC2)c(C)c1 | 1 | 0 | -6 | 19 | 12 | -8% | -4%
CN=c1scc(-c2cccs2)n1/N=C/c1ccc(O)c(O)c1O | 66* | 182* | 109* | 89* | -22 | 25µM* | 14µM*
O=C(O)c1ccc(/C=C2\SC(=S)N(Nc3ccccc3)C2=O)cc1 | 3 | -14 | -3 | 6 | 7 | ? | 2%
CCOc1ccc(CNC(=O)CC(C)n2nc(C)cc2C)cc1OC (stereo not given) | / | / | / | / | -11 | / | /
SMILES | D2 ag-1 | D2 ag-2 | D2 PAM-1 | D2 antagonist | D2 PAM-2 | D3 ag | D2 ag-3
CCN(CC)CCN(C)C1CCC(c2ccccc2)CC1 (stereo not given) | 46* | -2 | -16 | -7 | -18 | -5% | 3%
O=C1OC(N2CCN(C(=O)c3ccco3)CC2)c2ccccc21 (stereo not given) | / | 6 | -12 | / | / | 24% | 14%
CCN1C(=O)N2C[C@H]3CON(C)[C@H]3C[C@H]2c2ccccc21 | / | -3 | -2 | / | / | / | /
Cc1ccc(S(=O)(=O)N2CCN(C(=O)COC(=O)CSc3cc(C)ccc3C)CC2)c(C)c1 | 0 | 2 | -17 | -7 | 7 | -1% | -4%
O=[N+]([O-])c1ccc(C(O)CN2CCN(c3ccccc3)CC2)cc1 (stereo not given) | 60* | ? | -4 | 46* | -20 | ? | ?
CSc1nc2ccccc2c(=O)n1C1CCOC(C)(C)C1 (stereo not given) | 21 | ? | 2 | 19 | 8 | 19% | 4%
N#Cc1ccsc1NC(=O)CN1CCN(c2ccc(O)cc2)CC1 | 4 | 12 | ? | 14 | 13 | / | /
NCCCn1cnc2ccccc21 | 1 | -5 | -1 | 3 | / | -2% | 1%
O=[N+]([O-])c1ccc(N2CCN(Cc3ccc([N+](=O)[O-])o3)CC2)cc1 | 1 | 11 | 6 | 19 | -8 | / | /
Cc1cc(C)c(S(=O)(=O)N2CCN(C(=O)N3CCCCC3)CC2)c(C)c1 | 0 | -3 | 1 | 0 | 7 | / | /
CCOC(=O)C1CCCN(C(=O)CNC(=O)c2nn(-c3ccc(OC)c(Cl)c3)c(=O)c3ccccc23)C1 (stereo not given) | 0 | -1 | 11 | -15 | 3 | / | /
COc1ccc(C(=O)NN/C(=N/S(=O)(=O)c2ccc(C)cc2)c2ccccc2)cc1 | 0 | 3 | -2 | -3 | 8 | / | /
C/C(=N\NC(=O)C12CCC(C)(C(=O)O1)C2(C)C)c1ccccc1O (stereo not given) | 83* | ? | -9 | 82* | -30 | ? | ?
CCCC(=O)Nc1nnc(SCc2cc(=O)n3ccccc3n2)s1 | -1 | / | / | / | 3 | / | /
O=S(=O)(NC1CCN(S(=O)(=O)c2c(F)cccc2F)C1)c1ccc2c(c1)OCCO2 (stereo not given) | 0 | / | / | -9 | -2 | 13% | 10%
COC(=O)CN(C)C(=O)CC1C(=O)NCCN1CC(C)(C)C (stereo not given) | 40* | -2 | -3 | -3 | -12 | -5% | -1%
Cc1ccc(S(=O)(=O)NC(=O)c2ccc(Br)o2)c(C)c1 | 0 | 0 | -15 | 31* | -2 | / | /
O=[N+]([O-])c1ccc(/C=C/C2=NN(c3ccccc3)C(c3ccco3)C2)cc1 (stereo not given) | 51* | -9 | -4 | 26 | 11 | 7% | 9%
COc1ccc([C@H]2CC(=O)C=C(c3ccc(C)c4ccccc34)C2)cc1 | -1 | -3 | -7 | -5 | 12 | / | /
CC(CCc1ccc(O)cc1)NC1C2CC3CC(C2)CC1C3 (stereo not given) | 38* | 4 | -20 | 71* | -24 | -3% | 10%
